Measured values as given in PubChem BioAssay (NCI).
Several values for one entry are separate records, joined by “and”; a condition that tells them apart may be missing. Identical values can stand only once. About 79,000 compounds went through this panel and 15% of them were active in at least one assay; those are over-represented in the sample as a whole. A number with no mark means an inactive call. Activity calls are given as the source filed them. Rule as the data show it: active = growth inhibition above about 70%; inactive = the rest.

Test: NCI Yeast Anticancer Drug Screen. Data for the rad50 strain (AID 155);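 also: 0% = growth of vehicle-only cultures of the same strain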
Conditions: S. cerevisiae rad50 strain growth inhibition, stronger effect = higher value
Method: Growth inhibition of yeast strains with defined genetic alterations is measured as a screen for potential anti-cancer activity. Selected strains with alterations in DNA damage repair or cell cycle control were exposed to compounds and growth inhibition was measured relative to vehicle treated controls. The strain used in this assay is rad50

[1] = at 5.0 µM (retest, dose inferred, filed as 0.5)
[2] = at 50.0 µM (retest, dose inferred, filed as 5.0)

SMILES	growth inhibition (at 1.2 µM)	growth inhibition (at 3.7 µM)	growth inhibition [1]	growth inhibition (at 11.0 µM)	growth inhibition (at 33.0 µM)	growth inhibition [2]	growth inhibition (at 50.0 µM)	growth inhibition (at 100.0 µM)
Cc1nc2ccccc2c(=O)n1NC(=O)c1ccc(CS)cc1	7%	3%	-24%	4%	23%	9%	66.2%	97% (active)
COC(=O)C1(N2CCOCC2)CCC([C@@H](c2ccccc2)C(C)[N+](=O)[O-])C1 (stereo not given in full)	0%	2%	11%	17%	43%	-3%	57.2%	94% (active)
CCCCCCCCCC/C=C\CC(=O)O	0%	-1%	-1%	17%	18%	81% (active)	-10.8%	99% (active)
CN(C)c1ccc(C(c2ccc(Cl)cc2)c2ccc(N(C)C)cc2)cc1	64%	97% (active)	91% (active) and 98% (active)	96% (active)	89% (active)	94% (active) and 99% (active)	95.7% (active) and 94.5% (active)	79% (active)
CCOC(=O)/C(O)=C(/C=N/C(=S)Nc1c(CC)cccc1CC)C(=O)OCC	-6%	-3%	7%	11%	36%	65%	65.3%	47%
